Bioassay records (PubChem)
TDP1 cell noCPT – qHTS for Inhibitors of human tyrosyl-DNA phosphodiesterase 1 (TDP1): qHTS in cells in absence of CPT; actives 15% (n = 420,000); DT40 Tdp1-/- hTDP1 cells, no CPT, ATP luminescence, 48 h; Potency, µM (highest dose often 46.2 µM), actives largely listed as inhibitors; AID 686978, 2013; note: nearly all actives have a fitted effect of over 55% in size
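Stably hTDP1-transfected Tdp1-null chicken DT40 cells were treated with library compounds minus camptothecin and grown for at least 48 hr at 37 °C, after which cellular ATP was quantified by luminescence.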
ATXN2 expr inh – inhibitors of ATXN2 expression. HEK-293 ATXN2-luciferase reporter, luminescence, 24 h. Potency, µM (doses to about 57 µM), hits mostly inhibitors. actives 0.72% (n = 360,000); note: nearly all actives have a fitted effect of over 55% in size
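qHTS (up to 57 uM final) was run with 24 h compound exposure of reporter cells at 37 °C. Each well was multiplexed: SteadyGlo luminescence measured ATXN2-luciferase expression after a fluorogenic Gly-Phe-AFC viability readout (25 uM final).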
S2 tox – cell viability loss in ATXN counter-screen; AID 651635; Potency, µM (series often up to 56.7 µM), usual class: cytotoxic; actives 0.49% (n = 400,000); S2 cells (HEK-293 line with an ATXN2-luciferase reporter) viability, CellTiter-Fluor protease fluorescence, 24 h; note: nearly all actives have a fitted effect of over 40% in size
TGFb SMAD3 inh – inhibitors of TGF-b signaling. HepG2 CAGA-GFP TGF-b/SMAD3 reporter, GFP fluorescence, 18 h; TGF-beta stimulated, 500 pg/mL final. AID 588855. actives 1.2% (n = 410,000). Potency, µM (series often up to 46.1 µM), most hits filed as inhibitors; note: nearly all actives have a fitted effect of over 65% in size
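Inhibition was scored as loss of TGF-beta-induced (500 pg/mL final, 18 hours, 37 degrees C) GFP in HEPG2 cells carrying a CAGA-GFP reporter, in DMEM with 1% FBS. Well GFP was summed per cell; Activity was normalised to unstimulated and stimulated DMSO wells, then concentration-response fitting.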
HepG2 tox – kills HepG2 cells in TGF-b inhibitor counter-screen | HepG2 CAGA-GFP viability, ATP luminescence, 18 h | Potency, µM (doses to about 46.1 µM), usual class: cytotoxic | actives 0.76% (n = 410,000)
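HepG2 CAGA-GFP cells (1000/well, DMEM with 1% FBS) received compound, then TGF-beta at 500 pg/mL final, and were incubated 18 hours at 37 degrees C. Viability was read by CellTiter-Glo luminescence. Media-only wells were set as complete cell-killing and DMSO as no toxicity.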
TDP1 cell CPT – DT40-hTDP1 cell growth loss with CPT; actives 12% (n = 420,000); chicken DT40 Tdp1-/-;hTDP1 cells + 20 nM CPT, ATP luminescence, 48 h; Potency, µM (top dose mostly 46.2 µM), usual class: inhibitors; AID 686979; note: nearly all actives have a fitted effect of over 55% in size
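Chicken DT40 Tdp1-/- cells stably complemented with human TDP1 were seeded at 400 cells/well in medium containing 20 nM camptothecin, exposed to pin-transferred compounds, and grown at 37 °C for at least 48 hr. Viability was read as ATP luminescence.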
Each line names hits and unclear results; the compound was inactive in the other large screens. Shown are actives, neighbours in structure and some others; about 17% of the full set was active somewhere. Calls come from the whole dose curve; as a rule, active = well fitted curve in the direction sought with a large enough effect; inconclusive = small, poorly fitted or top-dose-only effect, or another doubt; inactive = no such curve, though single readings can be large; an effect the other way counts as inactive or inconclusive.

CCC(C)NC(=O)CSc1nc2cc3c(cc2c(=O)n1CCCC(=O)NCCc1ccc(OC)c(OC)c1)OCO3 (centres undefined)	none (no result: ATXN2 expr inh, S2 tox)
CCN1CCN(S(=O)(=O)CC2(C)C3CCC2(C)C(=O)C3Br)CC1 (centres undefined)	none
CC(=O)c1cccc(NC(=O)c2ccc3nc(Cc4ccccc4)oc3c2)c1	TDP1 cell noCPT inconclusive, ATXN2 expr inh inconclusive, S2 tox inconclusive, TGFb SMAD3 inh inconclusive, TDP1 cell CPT inconclusive
CN(C)C(CNc1ncnc2sc3c(c12)CCCCC3)c1ccco1 (centres undefined)	TDP1 cell noCPT 18µM, TGFb SMAD3 inh inconclusive, TDP1 cell CPT inconclusive
O=C(O)c1ccc2c(ccc3nn(-c4ccc(/C=C/c5ccc(-n6nc7ccc8cc(C(=O)O)ccc8c7n6)cc5[S+](=O)([O-])[O-])c([S+](=O)([O-])[O-])c4)nc32)c1	none (no result: ATXN2 expr inh, S2 tox)
O=C(O)c1cccnc1SC1CC(=O)N(CCc2ccccc2)C1=O (centres undefined)	none
O=C(C[n+]1ccccc1)Nc1ccccc1C(F)(F)F	none
COc1ccc(N(C)S(=O)(=O)c2cccc(C(=O)OCC(=O)c3c(N)n(C)c(=O)n(C)c3=O)c2)cc1	TDP1 cell noCPT 13µM, ATXN2 expr inh inconclusive, S2 tox inconclusive, TGFb SMAD3 inh inconclusive, TDP1 cell CPT 23µM
O=C(NNC(=O)c1ccccc1OCc1ccc(F)cc1)c1ccccc1O	TDP1 cell noCPT 5.17µM, ATXN2 expr inh 15.8µM, S2 tox inconclusive, TGFb SMAD3 inh inconclusive, TDP1 cell CPT 6.51µM
COc1ccc(O)c(/C=N/NC(=O)c2ccc(N3CCCC3=O)cc2)c1	TDP1 cell noCPT 23µM, ATXN2 expr inh 25µM, TDP1 cell CPT 13µM
CCCCC(=O)Nc1nc2ccc(C(=O)OC)cc2s1	TDP1 cell noCPT inconclusive, TDP1 cell CPT inconclusive
CC(C)N1CC2(CC(c3ccccc3C(F)(F)F)=NO2)CN1C(=O)c1ccco1 (centres undefined)	TDP1 cell noCPT 8.2µM, TDP1 cell CPT inconclusive
Brc1ccccc1OCCOCCOc1cccc2cccnc12	TDP1 cell noCPT inconclusive, TDP1 cell CPT inconclusive
O=C1c2ccccc2S(=O)(=O)c2cc(N3CCC(C(=O)N4CCCCC4)CC3)ccc21	TDP1 cell noCPT 18µM, TGFb SMAD3 inh inconclusive, TDP1 cell CPT 21µM (no result: S2 tox)
Cc1ccc(C)c(NC(=O)CN(C)C(=O)CN2C(=O)NC3(CCc4ccccc43)C2=O)c1 (centres undefined)	TDP1 cell noCPT 8.2µM, TDP1 cell CPT 9.2µM
Cc1ccc(CN2CC(C(=O)NC(c3nc4ccccc4[nH]3)C(C)C)CC2=O)cc1 (centres undefined)	S2 tox inconclusive (no result: ATXN2 expr inh)
O=C(/C=C/c1ccccc1)Oc1cccc2cccnc12	TDP1 cell noCPT 8.2µM, TGFb SMAD3 inh 4µM, HepG2 tox 4µM, TDP1 cell CPT inconclusive (no result: ATXN2 expr inh)
CCc1nnc(NC(=O)c2ccc(S(=O)(=O)N(C)Cc3ccccc3)cc2)o1	TDP1 cell noCPT 21µM, ATXN2 expr inh inconclusive, TDP1 cell CPT 16µM
COc1cnn(Cc2ccccc2)c(=O)c1SCc1ccccc1	TDP1 cell noCPT inconclusive, S2 tox inconclusive, TDP1 cell CPT inconclusive
CCN1CCc2c(sc(NC(=O)c3ccc(S(=O)(=O)N(C)CC4CCCO4)cc3)c2C(N)=O)C1 (centres undefined)	TDP1 cell noCPT 21µM
COc1ccc(C2CC(=O)c3c([nH]c(C(=O)OC4CCCCCC4)c3C)C2)cc1 (centres undefined)	TDP1 cell noCPT inconclusive, TDP1 cell CPT inconclusive
Cc1cccc(NC(=S)N(CCCN2CCOCC2)Cc2cn(C)c3ccccc23)c1	TDP1 cell noCPT inconclusive, ATXN2 expr inh inconclusive, TDP1 cell CPT 18µM
C[C@@H]1CN([C@@H](C)CO)S(=O)(=O)c2ccc(Br)cc2O[C@H]1CN(C)C(=O)Nc1ccc(C(F)(F)F)cc1	TDP1 cell noCPT inconclusive, ATXN2 expr inh inconclusive, TGFb SMAD3 inh inconclusive, TDP1 cell CPT inconclusive (no result: S2 tox)
Oc1ccc(Cl)cc1CNc1cnc2ccccc2c1	TDP1 cell noCPT 29µM, S2 tox inconclusive, TGFb SMAD3 inh inconclusive, TDP1 cell CPT inconclusive (no result: ATXN2 expr inh)
COCCN=C1N[C@@H](c2cccc(C(F)(F)F)c2)C(C(=O)OC)=C(C)N1Cc1ccccc1	TDP1 cell noCPT 10µM, ATXN2 expr inh inconclusive, S2 tox inconclusive, TDP1 cell CPT 13µM
